A number with no mark means an inactive call. Results filed as inconclusive are left out. Activity calls are given as the source filed them. Unless noted, the call rests on the fitted dose curve; in most records, active means well fitted curve in the direction sought with a large enough effect in the repeat runs; inconclusive means weak or mixed curves; inactive means no such curve, though single readings can be large; an effect the other way counts as inactive or inconclusive.

Assay [1] concerns the target Thyrotropin-releasing hormone receptor (Homo sapiens) (UniProt P34981). The experiment in a line: qHTS assay to identify small molecule agonists of the thyrotropin-releasing hormone receptor (TRHR) signaling pathway (AID 1346891; calls by dose curve;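 further: HEK293 cells expressing TRHR with calcium dye readout; series mostly up to about 58 µM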). In a few lines: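 Cells: TRHR-Hek293, seeded and incubated 18 h. Dye loading: 2 h at 37 °C. Compound added from DMSO stock by pin tool. Read-out: kinetic calcium fluorescence over 3 min.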
(qHTS replaces the single test concentration by a dilution series.)

Assay [2] is described as follows: Human pregnane X receptor (PXR) small molecule agonists, qHTS cell viability counter screen (AID 1346977). Further: nearly all actives have a fitted effect of over 50% in size. Further: potency means the concentration at half of the fitted maximal effect. In a few lines:
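Cytotoxicity counter screen run in the same wells as the PXR luciferase assay, using PXR-Luc HepG2 cells in charcoal-stripped serum medium. Viability: CellTiter-Fluor fluorescence after 24hr compound treatment.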

Assay [3] in a line: Caspase-3/7 induction in CHO-K1 cells by small molecules, qHTS cell viability counter screen (AID 1346979). Further: nearly all actives have a fitted effect of over 35% in size. Further: potency means the concentration at half of the fitted maximal effect. In a few lines:
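Cytotoxicity counter screen run in parallel with the caspase-3/7 assay: CHO-K1 cells, 16hr compound treatment at 37C, then CellTiter-Fluor for 1hr before fluorescence reading.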

Assay [4] is described as follows: Caspase-3/7 induction in CHO-K1 cells by small molecules, qHTS assay (AID 1346980). Further: nearly all actives have a fitted effect of over 15% in size. The gist of the method:
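Luminescent Caspase-Glo 3/7 read (30min, room temperature) quantified apoptosis induction. Cells were wild-type CHO-K1, treated with compound for 17hr at 37 C and 5% CO2.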

A short description of assay [5]: Caspase-3/7 induction in HepG2 cells by small molecules, qHTS cell viability counter screen (AID 1346981). Further: nearly all actives have a fitted effect of over 30% in size. Further: potency means the concentration at half of the fitted maximal effect. In a few lines: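 After a 5-hr attachment period at 37 C and 5% CO2, wild-type HepG2 cells received compounds in DMSO. Sixteen hours later CellTiter-Fluor was dispensed and the fluorescent signal quantified after a further hour.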
In assay [6] the target is Nuclear receptor subfamily 1 group I member 2 (Homo sapiens) (UniProt O75469). The experiment in a line: Human pregnane X receptor (PXR) small molecule agonists, qHTS assay (AID 1346982). Further: nearly all actives have a fitted effect of over 35% in size. The gist of the method:
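Tox21 qHTS; PXR-Luc HepG2; compounds pinned from DMSO; 24 hr, 37 C; ONE-Glo luciferase detection, 30 min room temperature.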

In assay [7] the target is Cytochrome P450 2D6 (Homo sapiens) (UniProt P10635). The experiment in a line: Cytochrome P450 Family 2 Subfamily D Member 6 (CYP2D6) small molecule antagonists: luciferase reporter qHTS assay (AID 1671196). Further: nearly all actives have a fitted effect of over 50% in size. Further: potency means the concentration at half of the fitted maximal effect. In a few lines:
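Room-temperature luminescent CYP2D6 activity assay: compound preincubated 10 min with enzyme–substrate mix, NADPH-initiated reaction 1 h, detection reagent 20 min before reading.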
For orientation: A reporter such as luciferase makes a cellular process visible.

The target in assay [8] is Cytochrome P450 2C9 (Homo sapiens) (UniProt P11712). The experiment in a line: Cytochrome P450 Family 2 Subfamily C Member 9 (CYP2C9) small molecule antagonists: luciferase reporter qHTS assay (AID 1671198). Further: nearly all actives have a fitted effect of over 50% in size. Further: potency means the concentration at half of the fitted maximal effect. In a few lines:
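Enzyme-substrate mix preincubated with compound 10 min at room temperature; reaction started with NADPH regeneration solution, 1 h 37C. Luminescent luciferin product read after 20 min detection reagent.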

Assay [9] has as its target Cytochrome P450 1A2 (Homo sapiens) (UniProt P05177). Nature of the assay: Cytochrome P450 Family 1 Subfamily A Member 2 (CYP1A2) small molecule antagonists: luciferase reporter qHTS assay (AID 1671199). Further: nearly all actives have a fitted effect of over 50% in size. Further: potency means the concentration at half of the fitted maximal effect. In a few lines: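 Room-temperature CYP1A2 reaction with proluciferin substrate: compounds added from DMSO, 10 min preincubation, NADPH regeneration for 1 h. Luciferin detection reagent then added; luminescence recorded as RLU.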

The target of assay [10] is Voltage-gated inwardly rectifying potassium channel KCNH2 (Homo sapiens) (UniProt Q12809). The experiment in a line: Human Ether-a-go-go-Related Gene (hERG) channel small molecule antagonists: fluorescence cell-based qHTS assay (AID 1671200). The gist of the method: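 Fluorescence at 540 nm emission (480 nm excitation) was recorded kinetically for 2 min at 1-second intervals once the thallium-containing stimulus reached cells previously loaded with FluxOR II dye.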
Chain of Voltage-gated inwardly rectifying potassium channel KCNH2 (Homo sapiens) (Q12809 whole entry, looked up): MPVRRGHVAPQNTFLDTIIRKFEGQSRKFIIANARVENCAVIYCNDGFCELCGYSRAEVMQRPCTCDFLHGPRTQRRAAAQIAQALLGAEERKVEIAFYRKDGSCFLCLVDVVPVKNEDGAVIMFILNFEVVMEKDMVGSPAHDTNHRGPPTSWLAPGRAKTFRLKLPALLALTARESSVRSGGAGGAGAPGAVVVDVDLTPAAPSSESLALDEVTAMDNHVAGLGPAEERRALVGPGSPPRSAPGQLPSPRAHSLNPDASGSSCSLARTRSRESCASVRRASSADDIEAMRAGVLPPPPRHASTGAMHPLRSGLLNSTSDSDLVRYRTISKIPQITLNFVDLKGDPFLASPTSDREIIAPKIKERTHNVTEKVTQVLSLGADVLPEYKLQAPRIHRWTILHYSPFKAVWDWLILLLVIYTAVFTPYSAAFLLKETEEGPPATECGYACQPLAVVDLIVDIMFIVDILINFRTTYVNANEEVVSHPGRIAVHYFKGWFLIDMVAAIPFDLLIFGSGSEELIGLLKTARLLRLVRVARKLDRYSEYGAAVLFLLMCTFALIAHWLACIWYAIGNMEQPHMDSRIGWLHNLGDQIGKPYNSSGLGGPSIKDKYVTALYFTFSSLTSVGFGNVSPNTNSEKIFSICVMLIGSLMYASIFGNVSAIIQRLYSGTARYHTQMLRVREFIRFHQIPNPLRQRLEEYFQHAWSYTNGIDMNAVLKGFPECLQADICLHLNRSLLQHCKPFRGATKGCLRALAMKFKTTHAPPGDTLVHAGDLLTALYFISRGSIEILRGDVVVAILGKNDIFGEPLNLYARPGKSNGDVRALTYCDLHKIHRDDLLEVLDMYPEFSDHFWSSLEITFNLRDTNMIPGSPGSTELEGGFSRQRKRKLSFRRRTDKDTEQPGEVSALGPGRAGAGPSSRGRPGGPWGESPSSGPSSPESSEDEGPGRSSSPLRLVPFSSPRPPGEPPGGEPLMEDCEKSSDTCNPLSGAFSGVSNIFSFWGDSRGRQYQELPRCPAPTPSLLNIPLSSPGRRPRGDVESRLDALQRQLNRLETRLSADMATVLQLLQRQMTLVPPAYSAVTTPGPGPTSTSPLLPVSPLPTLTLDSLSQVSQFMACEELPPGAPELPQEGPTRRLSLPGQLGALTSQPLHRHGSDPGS

The target in assay [11] is Cytochrome P450 3A4 (Homo sapiens) (UniProt P08684). Nature of the assay: Cytochrome P450 Family 3 Subfamily A Member 4 (CYP3A4) small molecule antagonists: luciferase reporter qHTS assay (AID 1671201). Further: nearly all actives have a fitted effect of over 50% in size. Further: potency means the concentration at half of the fitted maximal effect. The gist of the method:
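qHTS, 1536-well. CYP3A4 + proluciferin substrate, cpd 10 min RT → NADPH regen 1 h RT → detection reagent 20 min → luminescence (RLU). Ketoconazole positive control.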

The target of assay [12] is Cytochrome P450 2C19 (Homo sapiens) (UniProt P33261). The experiment in a line: Cytochrome P450 Family 2 Subfamily C Member 19 (CYP2C19) small molecule antagonists: luciferase reporter qHTS assay (AID 1671197). Further: nearly all actives have a fitted effect of over 65% in size. Further: potency means the concentration at half of the fitted maximal effect. The gist of the method:
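P450-Glo CYP2C19 screening system; proluciferin substrate; DMSO compound stocks; 10 min RT preincubation; NADPH regeneration, 1 h at 37C; luciferin detection reagent, 20 min RT; luminescence as RLU.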

A short description of assay [13]: Caspase-3/7 induction in HepG2 cells by small molecules, qHTS assay (AID 1346978). Further: nearly all actives have a fitted effect of over 15% in size. The gist of the method:
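Caspase-3/7 induction was measured by Caspase-Glo 3/7 luminescence (30 min, room temperature) after a 17 hr compound exposure of wild-type HepG2 cells seeded at 2,000 per well and pre-incubated 5 hr.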

Chain of Cytochrome P450 3A4 (Homo sapiens) (P08684 whole entry, looked up): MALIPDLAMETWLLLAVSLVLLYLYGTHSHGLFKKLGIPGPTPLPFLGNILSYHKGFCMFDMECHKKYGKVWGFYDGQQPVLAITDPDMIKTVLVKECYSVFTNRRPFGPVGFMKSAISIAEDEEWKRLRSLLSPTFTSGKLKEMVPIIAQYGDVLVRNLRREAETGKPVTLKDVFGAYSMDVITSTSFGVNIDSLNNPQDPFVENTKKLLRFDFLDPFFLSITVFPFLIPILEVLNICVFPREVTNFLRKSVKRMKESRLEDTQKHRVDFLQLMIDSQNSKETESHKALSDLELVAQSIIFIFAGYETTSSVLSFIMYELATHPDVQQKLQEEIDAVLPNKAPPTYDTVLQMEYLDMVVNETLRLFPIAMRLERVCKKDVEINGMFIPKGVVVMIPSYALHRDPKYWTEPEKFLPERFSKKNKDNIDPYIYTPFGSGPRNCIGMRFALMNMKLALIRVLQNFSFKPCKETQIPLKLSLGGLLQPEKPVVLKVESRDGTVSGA
Chain of Thyrotropin-releasing hormone receptor (Homo sapiens) (P34981 whole entry, looked up): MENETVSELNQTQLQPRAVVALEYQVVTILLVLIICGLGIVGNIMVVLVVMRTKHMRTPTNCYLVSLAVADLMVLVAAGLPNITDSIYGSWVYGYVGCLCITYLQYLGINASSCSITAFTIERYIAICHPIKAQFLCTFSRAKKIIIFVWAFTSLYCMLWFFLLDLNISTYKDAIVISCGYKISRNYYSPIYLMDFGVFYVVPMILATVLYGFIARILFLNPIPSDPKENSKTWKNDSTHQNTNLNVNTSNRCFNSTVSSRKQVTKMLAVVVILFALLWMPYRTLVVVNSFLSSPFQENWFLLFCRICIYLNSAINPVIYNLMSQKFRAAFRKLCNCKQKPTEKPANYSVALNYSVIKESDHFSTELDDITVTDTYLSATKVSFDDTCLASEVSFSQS
Chain of Cytochrome P450 2C19 (Homo sapiens) (P33261 whole entry, looked up): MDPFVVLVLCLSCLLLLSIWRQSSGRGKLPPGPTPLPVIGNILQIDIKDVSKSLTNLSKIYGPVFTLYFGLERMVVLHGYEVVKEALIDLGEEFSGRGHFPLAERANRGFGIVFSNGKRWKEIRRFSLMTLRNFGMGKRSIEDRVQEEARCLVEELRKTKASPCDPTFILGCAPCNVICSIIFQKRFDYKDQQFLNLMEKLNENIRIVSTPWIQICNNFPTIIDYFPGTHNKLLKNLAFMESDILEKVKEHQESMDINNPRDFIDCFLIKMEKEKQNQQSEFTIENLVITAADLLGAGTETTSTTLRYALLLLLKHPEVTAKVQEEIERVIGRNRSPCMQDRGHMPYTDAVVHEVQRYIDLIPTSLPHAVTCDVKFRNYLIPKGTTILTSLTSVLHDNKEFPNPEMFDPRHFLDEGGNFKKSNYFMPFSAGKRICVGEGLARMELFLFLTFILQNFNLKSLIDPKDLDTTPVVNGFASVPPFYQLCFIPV
Chain of Cytochrome P450 1A2 (Homo sapiens) (P05177 whole entry, looked up): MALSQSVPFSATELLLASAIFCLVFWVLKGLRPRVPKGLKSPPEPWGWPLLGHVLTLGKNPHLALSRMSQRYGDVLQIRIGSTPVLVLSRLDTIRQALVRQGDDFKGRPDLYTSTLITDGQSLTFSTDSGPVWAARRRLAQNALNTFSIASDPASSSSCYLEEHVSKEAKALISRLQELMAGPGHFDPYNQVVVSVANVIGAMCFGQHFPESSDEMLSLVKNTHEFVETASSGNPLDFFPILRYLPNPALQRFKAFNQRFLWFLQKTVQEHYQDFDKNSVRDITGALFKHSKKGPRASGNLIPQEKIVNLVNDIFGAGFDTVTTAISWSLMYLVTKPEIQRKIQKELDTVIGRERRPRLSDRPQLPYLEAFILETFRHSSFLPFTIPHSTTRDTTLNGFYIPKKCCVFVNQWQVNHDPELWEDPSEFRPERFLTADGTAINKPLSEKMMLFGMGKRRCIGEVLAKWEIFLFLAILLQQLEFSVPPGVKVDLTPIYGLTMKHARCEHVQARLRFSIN
Chain of Cytochrome P450 2D6 (Homo sapiens) (P10635 whole entry, looked up): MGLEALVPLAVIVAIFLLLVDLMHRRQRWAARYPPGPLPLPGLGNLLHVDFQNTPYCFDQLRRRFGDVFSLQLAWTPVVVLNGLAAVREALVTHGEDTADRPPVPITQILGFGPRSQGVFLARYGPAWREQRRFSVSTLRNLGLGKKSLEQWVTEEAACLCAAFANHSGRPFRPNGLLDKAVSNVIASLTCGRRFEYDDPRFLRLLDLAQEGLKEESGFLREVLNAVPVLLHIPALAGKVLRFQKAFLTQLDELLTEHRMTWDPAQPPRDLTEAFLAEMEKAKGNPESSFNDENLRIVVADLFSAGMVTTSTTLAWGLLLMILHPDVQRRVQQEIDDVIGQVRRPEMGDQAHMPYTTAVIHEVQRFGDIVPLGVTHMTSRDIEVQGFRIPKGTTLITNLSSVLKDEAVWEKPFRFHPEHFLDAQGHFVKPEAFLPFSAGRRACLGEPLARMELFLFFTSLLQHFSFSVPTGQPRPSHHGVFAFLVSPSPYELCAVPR
Chain of Nuclear receptor subfamily 1 group I member 2 (Homo sapiens) (O75469 whole entry, looked up): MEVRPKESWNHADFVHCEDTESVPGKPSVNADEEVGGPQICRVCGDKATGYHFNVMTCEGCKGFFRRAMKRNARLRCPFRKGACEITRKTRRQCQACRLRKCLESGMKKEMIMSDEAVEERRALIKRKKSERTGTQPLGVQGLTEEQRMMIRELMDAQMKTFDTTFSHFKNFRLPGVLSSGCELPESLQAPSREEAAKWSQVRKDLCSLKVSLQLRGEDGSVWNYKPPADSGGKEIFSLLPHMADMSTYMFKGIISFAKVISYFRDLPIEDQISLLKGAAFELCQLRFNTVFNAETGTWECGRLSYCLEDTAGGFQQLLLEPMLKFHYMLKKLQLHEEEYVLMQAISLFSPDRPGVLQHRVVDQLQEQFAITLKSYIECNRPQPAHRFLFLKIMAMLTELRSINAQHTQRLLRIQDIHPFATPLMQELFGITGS
Chain of Cytochrome P450 2C9 (Homo sapiens) (P11712 whole entry, looked up): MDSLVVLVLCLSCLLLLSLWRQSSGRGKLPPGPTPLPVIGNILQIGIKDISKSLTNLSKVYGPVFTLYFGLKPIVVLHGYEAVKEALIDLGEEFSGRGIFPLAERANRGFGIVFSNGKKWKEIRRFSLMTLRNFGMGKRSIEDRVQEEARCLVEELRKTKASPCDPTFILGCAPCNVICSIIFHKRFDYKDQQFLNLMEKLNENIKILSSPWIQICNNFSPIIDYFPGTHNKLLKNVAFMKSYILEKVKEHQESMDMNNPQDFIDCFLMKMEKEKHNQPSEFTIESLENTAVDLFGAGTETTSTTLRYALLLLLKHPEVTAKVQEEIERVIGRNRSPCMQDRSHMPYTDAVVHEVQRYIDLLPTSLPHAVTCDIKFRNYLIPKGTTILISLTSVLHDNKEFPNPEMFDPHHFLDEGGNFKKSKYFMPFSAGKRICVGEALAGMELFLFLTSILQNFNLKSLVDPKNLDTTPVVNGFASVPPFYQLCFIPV

With `Cc1c(-c2cccnc2)c2ccccc2n1CCCCC(=O)O`, in assay [1], the outcome was inactive. The Potency entry in [2], in assay [3], in assay [4], in assay [5], in [6] and in assay [7] was “inactive” in each case. In addition, the Potency entry in assay [10] was “inactive”. Besides, the Potency in assay [8] was 31.7 µM (active); in [9] it was 31.7 µM (active); in assay [11], 5.03 µM (active).
Turning to `NCCOCCOCCN`, the molecule was classed as inactive in [1]. In addition, the Potency entry in assay [2], in [3], in assay [5], in assay [6], in [12] and in assay [8] was “inactive” throughout. The Potency entry in assay [10] and in assay [11] was “inactive” each time. Moreover, the Potency in [7] is 25.2 µM (active).
Take `CC(=O)Oc1cccc2c1C(=O)c1c(OC(C)=O)cc(C(=O)O)cc1C2=O`: in assay [1], the call was inactive. The Potency result in assay [13], in assay [4], in assay [6], in [7], in [12] and in assay [9] was “inactive” throughout. The Potency result in assay [10] and in [11] was “inactive” throughout. The Potency in assay [3] and in assay [5] was 29.8 µM (active) each time.
Consider `O=S(=O)(O)c1cc(Cl)c(Cl)cc1Cl`, for which the result in [1] was inactive. Besides, the Potency result in assay [2], in assay [3], in assay [4], in [5], in assay [6] and in assay [12] was “inactive” throughout. Besides, the Potency entry in assay [10] and in assay [11] was “inactive” each time. In addition, in assay [8], the Potency is 31.7 µM (active).
Take `CCC(C)CCCC(C)(C)O` (stereo not drawn): the outcome in assay [1] was inactive. Also, the Potency result in assay [13], in [3], in assay [4], in assay [5], in [6] and in assay [7] was “inactive” each time. Also, the Potency result in [12], in assay [9], in assay [10] and in assay [11] was “inactive” in each case.
Regarding `CCC[Si](OC)(OC)OC`, in assay [1], the outcome was inactive. Also, the Potency entry in assay [2], in assay [3], in assay [5], in assay [6], in assay [7] and in assay [11] was “inactive” in each case. Also, in assay [12], the Potency is 71 µM (active).
On to `C1=COCCC1`, for which, in assay [1], the molecule was called inactive. In addition, the Potency entry in assay [13], in assay [3], in assay [4], in assay [5], in [6] and in [7] was “inactive” throughout. The Potency entry in assay [12], in assay [8], in assay [9], in [10] and in [11] was “inactive” each time.
In the case of `NC(=O)c1ccccc1C(N)=O`, the result in [1] was inactive. Also, the Potency entry in assay [13], in assay [3], in assay [4], in assay [5] and in [6] was “inactive” in each case. Also, the Potency in [7] was 40.1 µM (active); in assay [12], 40.1 µM (active); in assay [9], 28.4 µM (active); in assay [11], 63.5 µM (active).
For `C[Si](C)(C)O[Si](C)(C)O[Si](C)(C)C`, the call in assay [1] was inactive. Further, the Potency result in assay [13], in [3], in assay [4], in assay [5], in assay [6] and in assay [7] was “inactive” in each case. Moreover, the Potency entry in [12], in assay [8], in assay [9], in [10] and in assay [11] was “inactive” each time.
As to `CO[C@@H]1[C@@H](O[C@@H]2O[C@H](C)[C@@H](O[C@H]3C[C@@](C)(O)[C@@H](O)[C@H](C)O3)[C@H](N(C)C)[C@H]2O)[C@@H](CC=O)C[C@@H](C)[C@@H](O[C@@H]2CC[C@H](N(C)C)[C@@H](C)O2)/C=C/C=C/C[C@@H](C)OC(=O)C[C@H]1OC(C)=O`, the result in [1] was inactive. In assay [2], the Potency was 26.6 µM (active). Also, the Potency entry in assay [3], in assay [4], in [5], in assay [7], in assay [8] and in [9] was “inactive” throughout.
On to `Cc1ccc2c(Cl)cc(Cl)c(O)c2n1`, for which the molecule was classed as inactive in assay [1]. Moreover, the Potency entry in [2], in assay [3], in assay [4], in [5], in [6] and in [7] was “inactive” each time. The Potency result in [12], in assay [8] and in [10] was “inactive” throughout.
